Hit rate of the full screen: of about 190,000 compounds, about 1,300 (0.68%) were called active. For the sample, actives were picked, then their nearest neighbours and some compounds at random. Unmarked numbers belong to inactive results. Rule as the data show it: active = inhibition above about 50%; inactive = the rest.
Target: Mannose-6-phosphate isomerase (Homo sapiens) (UniProt P34949)
Experiment: human PMI inhibitors, high substrate, primary screen, biochemical, fluorescence intensity, high mannose 6-phosphate (AID 1220)
Conditions: recombinant PMI enzyme, coupled fluorescence intensity; at 20 µM; active compounds read high

Sequence of Mannose-6-phosphate isomerase (Homo sapiens) (P34949 whole entry, looked up): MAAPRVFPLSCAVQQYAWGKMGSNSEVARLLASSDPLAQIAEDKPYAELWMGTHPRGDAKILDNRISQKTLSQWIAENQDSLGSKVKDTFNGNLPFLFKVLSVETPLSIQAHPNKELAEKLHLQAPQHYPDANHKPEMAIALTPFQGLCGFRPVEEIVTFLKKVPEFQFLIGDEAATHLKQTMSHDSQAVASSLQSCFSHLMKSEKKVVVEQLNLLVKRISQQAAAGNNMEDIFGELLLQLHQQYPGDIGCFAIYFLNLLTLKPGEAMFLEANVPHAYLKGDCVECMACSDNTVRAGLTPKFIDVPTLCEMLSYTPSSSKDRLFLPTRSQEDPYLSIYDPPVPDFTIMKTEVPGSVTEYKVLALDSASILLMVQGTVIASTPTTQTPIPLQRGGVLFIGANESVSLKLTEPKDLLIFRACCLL

Row | SMILES | inhibition
1 | COc1cc(/C=C(\C#N)C(=O)NCCc2ccccc2)cc(OC)c1O | 57.6% (active)
2 | O=C(Nc1cccc2ncccc12)c1ccc(-c2ccc(Br)cc2)o1 | 40.4%
3 | O=C1c2ccccc2-c2onc3c(Oc4ccccc4)cc(O)c1c23 | -4.7%
4 | O=S(=O)(Cc1ccccc1Cl)N1CCCCC1 | -3.8%
5 | Nc1ccc2oc(-c3cccc4ccccc34)nc2c1 | 45.3%
6 | c1cc2[nH]snc2c2nc(C3CC3)nc12 | 54.2% (active)
7 | CCOc1cc(/C=C2/C(=O)N(c3ccccc3)N=C2C)ccc1OC(=O)c1ccco1 | 43.2%
8 | O=c1[nH]c2cc3c(cc2cc1C(c1nnnn1C1CCCC1)N1CCCc2ccccc21)OCCO3 (centres undefined) | 27.2%
9 | Oc1ccccc1CNc1cccc2cccnc12 | 45.3%
10 | Cc1ccc2c(c1)c1c(n2CC(O)CNC(C)(C)C)CCCC1 (centres undefined) | 27.9%
11 | O=C(NCc1ccco1)C1CCN(c2nc3ccccc3n2Cc2ccccc2F)CC1 | 25.8%
12 | CCCCc1c(C)nc2ccccc2c1SCCC#N | -31.5%
13 | C=CCn1c(O)c(CN2CCOCC2)c(C)c(C#N)c1=O | 56.6% (active)
14 | Cc1cccnc1NCc1ccc(O)c2ncccc12 | 63.6% (active)
15 | Cc1c(NC(=O)CN2CCN(c3ccc(F)cc3)CC2)c(=O)n(-c2ccccc2)n1C | 5.8%
16 | CCOC(=O)C1=C(CSc2nc(C)cc(C)c2C#N)OC(N)=C(C#N)C1c1cccs1 (centres undefined) | 55.7% (active)
17 | CC(C)CC(N=Cc1c(O)c2ccccc2oc1=O)C(=O)O (centres undefined) | -10.2%
18 | Cc1cc(C)n(-c2cc(C(=O)O)cc(C(=O)O)c2)n1 | -12.4%
19 | COC(=O)CN1C(=O)C2(C(C#N)=C(N)Oc3cc(C)oc(=O)c32)c2ccccc21 (centres undefined) | 7.9%
20 | CC1=CC(C)(C)N=C(NC#N)N1 | 2.4%
21 | COc1ccc(NC(=S)Nc2ccc3nsnc3c2)cc1 | 47%
22 | O=C(CN1CCN(c2ccc(O)cc2)CC1)Nc1ccc2c(c1)OCCO2 | 62.8% (active)
23 | O=C1c2ccccc2C(Nc2ccc3c(c2)OCO3)N1Cc1ccc2c(c1)OCO2 (centres undefined) | 23.7%
24 | CC(=O)N1CC(c2ccccc2)C(c2ccc(Cl)cc2)=N1 (centres undefined) | 11.8%
25 | O=C(NC(=S)N1CCN(Cc2ccccc2)CC1)c1cccnc1 | 58.4% (active)

Row | SMILES | inhibition
26 | COc1ccc(-c2nnn(CC(=O)N(Cc3ccccc3Cl)C(C(=O)NCC3CCCO3)c3ccco3)n2)cc1OC (centres undefined) | 23.8%
27 | Cc1ccc(NC(=S)Nc2ccc(S(=O)(=O)N3CCOCC3)cc2)cc1S(=O)(=O)N1CCOCC1 | -1.2%
28 | CCOC(=O)COc1ccccc1/C=C\[N+](=O)[O-] | 0.8%
29 | CN1CCN(Cc2c(O)ccc3cc(Br)ccc23)CC1 | 64.6% (active)
30 | O=[N+]([O-])c1ccc(Cl)cc1Sc1ccccn1 | 2.7%
31 | CCN1CCC(NC(=O)Nc2ccc(F)cc2F)CC1 | -11.5%
32 | CCc1ccc(NC(=O)NCCN2CCc3ccccc3C2)cc1 | -6.5%
33 | COc1ccc(N2CCN(C(=O)c3ccc(SC)cc3OC)CC2)cc1 | 21.7%
34 | CCOC(=O)Cc1csc(SCC(=O)NC2CCCC(C)C2C)n1 (centres undefined) | -3.7%
35 | Cn1cc(C2CC(c3ccccc3)=NN2C(=O)c2ccccc2)c2ccccc21 (centres undefined) | 20.9%
36 | CC(=O)Oc1ccc2c(C)cc(=O)oc2c1 | 2%
37 | Cc1ccc(N=Cc2cc(Cl)cc(Cl)c2O)nc1 | 58.6% (active)
38 | COc1ccc(COc2ccc(C3C(S(=O)(=O)c4ccccc4)CON3C)cc2OC)cc1 (centres undefined) | -2.4%
39 | COc1ccc(CCN(Cc2cc3cc(C)cc(C)c3nc2Cl)C(=O)C2CC2)cc1 | 15.7%
40 | COCc1ccc(CN2CCc3c([nH]c4ccccc34)C2C(C)(C)C)o1 (centres undefined) | 14.1%
41 | O=C(Nc1nc2ccccc2n1CCN1CCCCC1)c1ccc(Cl)cc1 | -11.3%
42 | S=C(Nc1ccc(Cl)cc1)Nc1ccc2cn[nH]c2c1 | 56.6% (active)
43 | N#C/C=C\Oc1ccc(Cl)cc1N | 57.9% (active)
44 | COc1ccc(CCn2c(N)c(C(=O)NCc3ccco3)c3nc4ccccc4nc32)cc1 | 48.2%
45 | COc1ccc(S(=O)(=O)NCc2cccs2)cc1 | -18.3%
46 | C=C1c2ccccc2NC(=S)N1Cc1ccc2c(c1)OCO2 | -15.3%
47 | Cc1nc2ccc(NC(=S)N3CCN(c4ccccn4)CC3)cc2nc1C | 18.3%
48 | CCN(Cc1ccccc1)S(=O)(=O)c1cc(C(=O)c2c(N)n(C)c(=O)n(C)c2=O)ccc1OC | 0.7%
49 | COc1ccc(O)c(C(c2c(C)[nH][nH]c2=O)c2c(C)[nH][nH]c2=O)c1 | 56.6% (active)
50 | Cc1nnc(N/N=C/c2ccc(-c3ccccc3F)o2)n1N | 33.4%

Row | SMILES | inhibition
51 | CCCNC(=S)Nc1ccc2nc(-c3ccccn3)c(-c3ccccn3)nc2c1 | -9.4%
52 | c1ccc(N2CCN(Cc3ccnc4ccccc34)CC2)cc1 | -101%
53 | CC(C)(C)NC(=O)NC(=O)CN1CCN(c2ccc(O)cc2)CC1 | 62.6% (active)
54 | COc1ccccc1N=c1c2c([N+](=O)[O-])cc([N+](=O)[O-])cc2n(O)n1-c1ccccc1OC | -1.7%
55 | COC(=O)c1sccc1NC(=S)Nc1cc(OC)ccc1OC | 41.2%
56 | Oc1ccc(C=Nc2cccc3ncccc23)c(O)c1 | 38.7%
57 | N#Cc1cccc(N=c2ssnc2Cl)c1 | 43%
58 | N#Cc1ccc(C(=O)Nc2cc(S(=O)(=O)N3CCCC3)ccc2OCC(F)(F)F)cc1 | -0.6%
59 | CCc1sc(C(=O)NCCc2ccc(S(N)(=O)=O)cc2)cc1Br | 7.3%
60 | CCc1ccc(Nc2nnc(SCC(=O)Nc3sccc3C(N)=O)s2)cc1 | 11.1%
61 | COc1cccc2c1C(=O)c1ccc3ccccc3c1C2=O | -81.6%
62 | Cc1nc2c([N+](=O)[O-])c(C)c(C)cc2[nH]1 | 4.2%
63 | O=C(C/C=N/OCc1ccc(F)cc1Cl)c1cnc(-c2ccccc2)s1 | -2.1%
64 | CCOC(=O)c1c(CC(C)C)csc1N | 34.4%
65 | CCc1ccc(C=NC23CN4CN(CN(C4)C2)C3)s1 | 2%
66 | CC(=O)NC(Cc1ccccc1)c1ccc2c(c1)OCCCO2 (centres undefined) | 4.4%
67 | O=C(O)CCCN1C(=O)/C(=C/c2ccc(-c3nc4ccccc4s3)o2)SC1=S | -50.1%
68 | O=C(CSc1nnnn1CCCO)Nc1ccc2c(c1)OCO2 | -12.3%
69 | CC(=O)NC1(C2CCCCC2=O)CCCCC1 (centres undefined) | 4.2%
70 | Cc1cc(N)ccc1-n1c(C)ccc1C | 69.4% (active)
71 | S=C(NCc1ccc2c(c1)OCO2)Nc1ccc2nsnc2c1 | 53.7% (active)
72 | O=[N+]([O-])c1ccc(-c2ccc(C=Nc3cccc4ccccc34)o2)cc1 | 70% (active)
73 | COc1cc(SC)ccc1C(=O)N1CCN(c2ccccc2)CC1 | 5.9%
74 | O=C(CCNC(=O)c1ccccc1)Oc1ccc([N+](=O)[O-])cc1 | -10.4%
75 | COc1ccc(C(=O)Nc2nc3c(s2)Cc2cc(OC)ccc2-3)cc1 | 26.8%

Row | SMILES | inhibition
76 | COc1cc(C2C(C#N)=C(C)NC3=C2C(=O)CC(C)(C)C3)cc(OC)c1O (centres undefined) | 66.5% (active)
77 | COc1cc2c(C#N)c(N3CCOCC3)nc(N)c2c(N)n1 | 22%
78 | CCOC(=O)Cc1csc(NC(=O)NC2(C(F)(F)F)Oc3ccc(Cl)cc3O2)n1 (centres undefined) | 47.9%
79 | CCOc1cc(-c2c(C#N)c(N)nc3c2CCCC3)ccc1O | 12.6%
80 | COCc1cc(C)[nH]c(=O)c1C#N | -5.6%
81 | COc1ccc(CN2C(=O)Cc3c2nc(N)c2c(N)nc(N4CCCCC4)c(C#N)c32)cc1 | 37.8%
82 | CCn1ncc(NC(=S)Nc2ccc3c(c2)OCO3)c1C(N)=O | 57.3% (active)
83 | N#CC1=C(N)Oc2cc3ccccc3cc2C1c1cccs1 (centres undefined) | 7.9%
84 | CC1=C(C)C(=O)C(CCCCC#CCCCC#CCO)=C(C)C1=O | 19.9%
85 | CCc1ccccc1OCCCCCNCCO | 1.5%
86 | CN(C)S(=O)(=O)c1ccc(NC(=S)NC(=O)Cc2ccccc2)cc1 | -3.1%
87 | Cc1cc(N2CCN(C)CC2)nc2ccc(NC(=S)NCCN3CCc4ccccc4C3)cc12 | -3.7%
88 | COc1cc(NC(=O)C2CCCCC2)c2ncccc2c1 | 4.2%
89 | CCOc1cc(N2CCOCC2)c(OCC)cc1NC(=O)c1nc2nc(C)cc(C)n2n1 | 14.6%
90 | COc1cccc(NC(=O)CSCC(=O)O)c1 | 8.3%
91 | O=C(NC(=S)N1CCN(Cc2ccccc2)CC1)c1ccccc1 | 13%
92 | CC(Oc1ccc(Br)cc1)C(=O)NCc1ccccn1 (centres undefined) | -0.8%
93 | Oc1ccc(/C=N/N=C/c2ccc(O)cc2)cc1 | -2.8%
94 | Cc1ccc(C(=O)N/C(=C/c2ccccc2)C(=O)NCC2CCCO2)cc1 (centres undefined) | -4.3%
95 | COc1ccccc1N1CSC2=C(C#N)C(c3ccc(SC)cc3)CC(=O)N2C1 (centres undefined) | 7.1%
96 | CCS(=O)(=O)N1CCN(S(=O)(=O)c2ccccc2)CC1 | 1.8%
97 | Cc1nnc(SCC(=O)c2ccc(C(C)C)cc2)s1 | 7.2%
98 | CC1(C)CC(=O)C2=C(C1)N(c1cccnc1)C(N)=C(C#N)C2c1cccs1 (centres undefined) | 53.9% (active)
99 | CC(O)CNCc1ccc(-c2ccccc2)cc1 (centres undefined) | 0.1%

Source: PubChem BioAssay AID1220 (Sanford-Burnham Center for Chemical Genomics, 2008)
